PubChem BioAssay (Tox21)
Inconclusive results are not listed. The source made the active and inactive calls. Unless noted, calls follow the shape of the dose curve; as a rule, active = well fitted curve in the direction sought with a large enough effect in the repeat runs; inconclusive = weak or mixed curves; inactive = no such curve, though single readings can be large; an effect the other way counts as inactive or inconclusive.

Assays:
[1] = qHTS assay to identify small molecule agonists of the peroxisome proliferator-activated receptor delta (PPARd) signaling pathway - cell viability counter screen (AID 743211); also: nearly all actives have a fitted effect of over 55% in size; also: potency is read from the fitted curve at half-maximal effect
In short: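 Luminescent ATP viability assay (CellTiter-Glo, 30 min RT) in UAS-bla HEK293H cells carrying the PPAR delta reporter construct, 3000 cells/well, after a 17 h compound treatment at 37 C.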

[2] = target: Peroxisome proliferator-activated receptor delta (Homo sapiens) (UniProt Q03181); assay: qHTS assay to identify small molecule agonists of the peroxisome proliferator-activated receptor delta (PPARd) signaling pathway (AID 743212; calls by dose curve)
Peroxisome proliferator-activated receptor delta (Homo sapiens), sequence (Q03181 whole entry, looked up): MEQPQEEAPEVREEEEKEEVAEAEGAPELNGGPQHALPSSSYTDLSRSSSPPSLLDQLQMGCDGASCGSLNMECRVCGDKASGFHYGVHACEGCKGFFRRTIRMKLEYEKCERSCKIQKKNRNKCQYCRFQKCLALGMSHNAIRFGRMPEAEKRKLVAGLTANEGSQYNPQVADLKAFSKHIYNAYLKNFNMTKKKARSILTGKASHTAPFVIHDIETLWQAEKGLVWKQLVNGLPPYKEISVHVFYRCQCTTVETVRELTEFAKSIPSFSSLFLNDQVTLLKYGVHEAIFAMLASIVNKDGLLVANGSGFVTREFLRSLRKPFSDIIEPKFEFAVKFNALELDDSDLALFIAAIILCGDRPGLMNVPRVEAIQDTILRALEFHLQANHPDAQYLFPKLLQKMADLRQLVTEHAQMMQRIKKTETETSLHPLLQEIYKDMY
In short: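 Beta-lactamase reporter readout: a ratiometric FRET signal from the LiveBLAzer substrate after 2 h at room temperature. Compound exposure at 37 °C in PPARδ-bla HEK293H cells driven by an upstream activator sequence.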

[3] = qHTS assay to identify small molecule antagonists of the peroxisome proliferator-activated receptor delta (PPARd) signaling pathway - cell viability counter screen (AID 743213); also: nearly all actives have a fitted effect of over 50% in size; also: potency is read from the fitted curve at half-maximal effect
In short: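 Luminescence from CellTiter-Glo, added after the bla read and incubated 30 min at room temperature, gives viability of HEK293H PPARd-bla cells exposed to compounds for 17 h at 37 C with 300 nM L165041.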

[4] = target: Peroxisome proliferator-activated receptor delta (Homo sapiens) (UniProt Q03181); assay: qHTS assay to identify small molecule antagonists of the peroxisome proliferator-activated receptor delta (PPARd) signaling pathway (AID 743215; active = well fitted inhibition curve with a large enough effect in the signal ratio in the repeat runs, not every such curve was filed as active; the % refers to the signal ratio;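 also: cells stimulated with agonist L165041 at 300 nM final during compound exposure; series mostly up to about 62 µM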)
In short: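 HEK293H GeneBLAzer PPARd UAS-bla reporter cells; cpd + L165041 300 nM final, 17 h 37 C; LiveBLAzer B/G FRET substrate 2 h RT; fluorescence intensity read-out. Antagonist mode.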

[5] = qHTS assay to identify small molecule agonists of the farnesoid-X-receptor (FXR) signaling pathway - cell viability counter screen (AID 743218); also: nearly all actives have a fitted effect of over 45% in size; also: potency is read from the fitted curve at half-maximal effect
In short: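 Luminescence from CellTiter-Glo, read after 30 min at RT, reports viability of GeneBLAzer FXR-UAS-bla HEK 293T cells treated 16 h with compounds in the wells used for the beta-lactamase reporter.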

[6] = qHTS assay to identify small molecule antagonists of the farnesoid-X-receptor (FXR) signaling pathway - cell viability counter screen (AID 743221; active = well fitted cell-killing curve with a large enough effect in the repeat runs, not every such curve was filed as active; also: nearly all actives have a fitted effect of over 50% in size; also: potency is read from the fitted curve at half-maximal effect)
In short: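 In GeneBLAzer FXR-UAS-bla HEK 293T cells stimulated with 50 uM chenodeoxycholic acid (final), compounds acted for 16 h at 37 C. Viability was assessed afterwards by CellTiter-Glo luminescence.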

[7] = target: Vitamin D3 receptor (Homo sapiens) (UniProt P11473); assay: qHTS assay to identify small molecule agonists of the vitamin D receptor (VDR) signaling pathway (AID 743222; calls by dose curve)
Vitamin D3 receptor (Homo sapiens), sequence (P11473 whole entry, looked up): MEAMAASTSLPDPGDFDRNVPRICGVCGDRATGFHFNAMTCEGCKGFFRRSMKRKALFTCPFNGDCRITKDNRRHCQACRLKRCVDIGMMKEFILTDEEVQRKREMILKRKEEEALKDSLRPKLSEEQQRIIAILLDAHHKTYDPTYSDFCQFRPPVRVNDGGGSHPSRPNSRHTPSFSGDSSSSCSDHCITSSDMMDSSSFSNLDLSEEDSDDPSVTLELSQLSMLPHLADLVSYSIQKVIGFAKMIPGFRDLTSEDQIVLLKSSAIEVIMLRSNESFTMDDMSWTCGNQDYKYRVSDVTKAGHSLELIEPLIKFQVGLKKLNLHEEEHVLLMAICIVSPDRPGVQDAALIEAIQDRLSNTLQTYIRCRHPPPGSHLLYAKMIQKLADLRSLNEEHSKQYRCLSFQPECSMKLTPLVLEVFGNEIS
In short: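 Beta-lactamase reporter readout (LiveBLAzer B/G FRET, 2 h RT) in VDR-bla cells after 16 h compound treatment at 37C, 5% CO2; cells pre-incubated 4 h before pin transfer of DMSO solutions.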

[8] = target: Vitamin D3 receptor (Homo sapiens) (UniProt P11473); assay: qHTS assay to identify small molecule antagonists of the vitamin D receptor (VDR) signaling pathway (AID 743223; active = well fitted inhibition curve with a large enough effect in the signal ratio in the repeat runs, not every such curve was filed as active; the % refers to the signal ratio)
In short: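 Agonist 1alpha,25-dihydroxyvitamin D3 (3 nM in well) was added with each compound to VDR-bla cells preincubated 4 h. Cells stood 16 h at 37C, then FRET substrate 2 h at room temperature; fluorescence intensity recorded.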

[9] = qHTS assay to identify small molecule agonists of the vitamin D receptor (VDR) signaling pathway - cell viability counter screen (AID 743224); also: nearly all actives have a fitted effect of over 50% in size; also: potency is read from the fitted curve at half-maximal effect
In short: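 Cytotoxicity counter screen: VDR-bla cells, 16 h compound exposure at 37C, 5% CO2; CellTiter-Glo luminescence, 30 min RT, same wells as bla read.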

[10] = qHTS assay to identify small molecule antagonists of the vitamin D receptor (VDR) signaling pathway - cell viability counter screen (AID 743225); also: nearly all actives have a fitted effect of over 50% in size; also: potency is read from the fitted curve at half-maximal effect
In short: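 Luminescent cell viability (CellTiter-Glo) in VDR-bla HEK 293T cells after 16 h compound exposure at 37C in the presence of 3 nM final 1-alpha,25-dihydroxy vitamin D3.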

[11] = qHTS assay to identify small molecule agonists of the NFkB signaling pathway (AID 1159509; active = well fitted curve in the direction sought with a large enough effect in the signal ratio in the repeat runs, not every such curve was filed as active; the % refers to the signal ratio; also: series mostly up to about 61 µM)
In short: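 Pathway activation was measured in ME-180 cells stably expressing beta-lactamase under NF-kB response element control. Substrate cleavage was read as the 460/530 nm emission shift after 5 hr compound incubation.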

[12] = qHTS assay to identify small molecule agonists of the endoplasmic reticulum stress response signaling pathway - cell viability counter screen (AID 1159517; calls by dose curve; also: nearly all actives have a fitted effect of over 50% in size; also: potency is read from the fitted curve at half-maximal effect)
In short: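 ESRE-bla HeLa cells (1,500/well) were plated overnight at 37 C and exposed to compounds for 5 hr. After the 2 hr beta-lactamase substrate read, CellTiter-Glo went into the same wells, and luminescence was read after 30 min at room temperature.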

[13] = qHTS assay to identify small molecule antagonists of the retinoid-related orphan receptor gamma (ROR-gamma) signaling pathway - cell viability counter screen (AID 1159520); also: nearly all actives have a fitted effect of over 50% in size
In short: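 Cytotoxicity was read from cellular ATP (CellTiter-Glo luminescence) after 16 hr at 37 C with 1 uM doxycycline induction. The inducer was added 2 hr after compound transfer to Tet-on ROR gamma CHO cells.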

[14] = target: Nuclear receptor ROR-gamma (Homo sapiens) (UniProt P51449); assay: qHTS assay to identify small molecule antagonists of the retinoid-related orphan receptor gamma (ROR-gamma) signaling pathway (AID 1159521; also: nearly all actives have a fitted effect of over 50% in size; also: potency is read from the fitted curve at half-maximal effect)
In short: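 CHO cells expressing RORγ under a TET-on promoter, luciferase under RORE control. Dox 1 uM final, 16 h; compounds added 2 h prior. Luminescence decrease measured.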

[15] = qHTS assay to identify small molecule agonists of the AP-1 signaling pathway - cell viability counter screen (AID 1159525; calls by dose curve; also: nearly all actives have a fitted effect of over 55% in size; also: potency is read from the fitted curve at half-maximal effect)
In short: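 Intracellular ATP by Cell Titer Glo luminescence (30 min, RT) in the same ME-180 AP-1-bla wells after the 5 h compound exposure at 37 °C. Normalised to tetra n-octyl ammonium bromide and DMSO controls.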

[16] = qHTS assay to identify small molecule agonists of the AP-1 signaling pathway (AID 1159526; calls by dose curve)
[17] = target: Bile acid receptor (Homo sapiens) (UniProt Q96RI1); assay: qHTS assay to identify small molecule agonists of the farnesoid-X-receptor (FXR) signaling pathway (AID 743220; active = well fitted activation curve with a large enough effect in the signal ratio in the repeat runs, not every such curve was filed as active; the % refers to the signal ratio)
Bile acid receptor (Homo sapiens), sequence (Q96RI1 whole entry, looked up): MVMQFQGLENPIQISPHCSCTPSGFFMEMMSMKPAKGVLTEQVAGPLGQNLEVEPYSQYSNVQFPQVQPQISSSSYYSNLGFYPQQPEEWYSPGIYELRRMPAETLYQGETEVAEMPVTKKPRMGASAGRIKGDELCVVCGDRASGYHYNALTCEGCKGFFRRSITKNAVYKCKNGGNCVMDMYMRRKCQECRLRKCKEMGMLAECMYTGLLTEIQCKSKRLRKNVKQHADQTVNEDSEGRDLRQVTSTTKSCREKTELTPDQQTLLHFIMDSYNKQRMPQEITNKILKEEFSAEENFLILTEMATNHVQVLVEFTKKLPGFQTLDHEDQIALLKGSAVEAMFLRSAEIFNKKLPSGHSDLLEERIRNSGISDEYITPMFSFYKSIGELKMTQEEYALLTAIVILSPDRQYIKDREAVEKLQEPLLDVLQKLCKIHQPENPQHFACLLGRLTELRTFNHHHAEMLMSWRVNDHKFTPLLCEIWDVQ
In short: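 FXR-UAS-bla HEK 293T cells carrying a UAS-driven beta-lactamase reporter were plated for 5 h at 37C/5% CO2, then exposed to DMSO-dissolved Tox21 10K compounds for 16 h at 37C. A LiveBLAzer B/G FRET substrate was loaded for 2 h at room temperature before fluorescence reading.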

[18] = qHTS assay to identify small molecule agonists of the endoplasmic reticulum stress response signaling pathway (AID 1159516; active = well fitted activation curve with a large enough effect in the signal ratio in the repeat runs, not every such curve was filed as active; the % refers to the signal ratio)
In short: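 HeLa ESRE-bla reporter line; cpd 5 h, 37 C/5% CO2; LiveBLAzer B/G FRET substrate 2 h RT; ex 405, em 460/530 nm.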

[19] = target: Bile acid receptor (Homo sapiens) (UniProt Q96RI1); assay: qHTS assay to identify small molecule antagonists of the farnesoid-X-receptor (FXR) signaling pathway (AID 743217; active = well fitted inhibition curve with a large enough effect in the signal ratio in the repeat runs, not every such curve was filed as active; the % refers to the signal ratio)
In short: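 Read-out: beta-lactamase FRET fluorescence (LiveBLAzer B/G substrate, 2 h, room temperature) in GeneBLAzer FXR-UAS-bla HEK 293T cells. Compounds were co-dosed with 50 uM chenodeoxycholic acid (final) and incubated 16 h at 37 °C.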

Measured: Potency

COC(=O)CCS
not listed: [17] | [18] | [19]
inactive: all other assays above

CC(C)c1nc(CN(C)C(=O)N[C@H](C(=O)N[C@@H](Cc2ccccc2)C[C@H](O)[C@H](Cc2ccccc2)NC(=O)OCc2cncs2)C(C)C)cs1
inactive: [4] | [17] | [9] | [11] | [13] | [16]
active: [1] 29.8 µM | [12] 15.1 µM | [15] 19 µM

CC(=O)NC1(c2cccc(F)c2)CCN(CC[C@@]2(c3ccc(Cl)c(Cl)c3)CN(c3ccccc3)C(=O)CO2)CC1
active: [1] 13.8 µM | [3] 21.9 µM | [5] 15.5 µM | [6] 24.6 µM | [9] 39 µM | [10] 43.8 µM | [14] 38.7 µM
inactive: [17] | [7] | [11] | [18] | [15] | [16]

CS(=O)(=O)c1ccc(-c2cn3ccccc3n2)cc1
inactive: [2] | [4] | [5] | [6] | [8] | [11] | [18] | [14]
active: [1] 29.8 µM | [9] 29.8 µM | [12] 23.9 µM

Clc1ccc(Nc2nnc(Cc3ccncc3)c3ccccc23)cc1
inactive: [1] | [3] | [17] | [7] | [8] | [11] | [18] | [12] | [15] | [16]

Cc1cc(C)cc(N)c1
not listed: [14] | [18]
inactive: all other assays above

C1COC1
not listed: [4] | [12]
inactive: all other assays above

C(=C\c1ccccc1)/c1ccccc1
not listed: [4] | [5] | [12] | [14]
inactive: all other assays above

Cc1ccco1
not listed: [2] | [4] | [12] | [15] | [17] | [19]
inactive: all other assays above

C=Cc1ccc(S(=O)(=O)O)cc1
inactive: [1] | [4] | [8] | [10] | [11] | [18] | [13] | [14]

CC(=O)Nc1cc(S(=O)(=O)O)cc2cc(S(=O)(=O)O)c(N=Nc3ccccc3)c(O)c12
not listed: [13] | [14] | [17] | [19]
inactive: all other assays above
